# IL-1B inflam inh – qHTS for Inhibitors of Inflammasome Signaling: IL-1-beta AlphaLISA Primary Screen; THP-1 LPS/ATP IL-1B secretion, AlphaLISA, 16 h; active compounds read low; AID 743279, 2014; actives 4.7% (n = 360,000); activity change, % at 57.5 µM; in the data active means activity change below about -50%; inconclusive means mostly about -30% to -49%
#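 Secreted IL-1B measured by AlphaLISA bead assay after 16 h compound exposure of THP-1 cells; compounds (final up to 57.5 uM) added 1 h before LPS (250 ng/mL) and ATP (1.25 mM) stimulation; lower signal means less secretion.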
# DT40 TDP1 CPT – qHTS for Inhibitors of human tyrosyl-DNA phosphodiesterase 1 (TDP1): qHTS in cells in presence of CPT | chicken DT40 Tdp1-/-;hTDP1 cells + 20 nM CPT, ATP luminescence, 48 h | Potency, µM (doses to about 46.2 µM), without a hit: top-dose activity change, negative = growth inhibition, most hits filed as inhibitors | actives 12% (n = 420,000) | AID 686979, 2013; further: potency means the concentration at half of the fitted maximal effect; nearly all actives have a fitted effect of over 55% in size
#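 Chicken DT40 Tdp1-/- cells stably complemented with human TDP1 were seeded at 400 cells/well in medium containing 20 nM camptothecin, exposed to pin-transferred compounds, and grown at 37 °C for at least 48 hr. Viability was read as ATP luminescence.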
# DT40 TDP1 no CPT – qHTS for Inhibitors of human tyrosyl-DNA phosphodiesterase 1 (TDP1): qHTS in cells in absence of CPT. Potency, µM (doses to about 46.2 µM), for inactives: at the highest dose activity change, negative = growth inhibition, actives largely listed as inhibitors. AID 686978, 2013. actives 15% (n = 420,000). DT40 Tdp1-/- hTDP1 cells, no CPT, ATP luminescence, 48 h; further: potency means the concentration at half of the fitted maximal effect; nearly all actives have a fitted effect of over 55% in size
#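 Growth of hTDP1-complemented DT40 Tdp1-knockout cells is measured by ATP luminescence after at least 48 hr compound exposure at 37 °C, with DMSO substituting for the 20 nM CPT used in the parallel screen.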
# ELG1 DNA repair – qHTS screen for small molecules that inhibit ELG1-dependent DNA repair in human embryonic kidney (HEK293T) cells expressing luciferase-tagged ELG1; HEK293T ELG1-luciferase reporter, luminescence, 16 h; DNA damage induced by 5-fluorouridine; Potency, µM (doses to about 46.1 µM), for the others: at the highest dose activity change, negative = inhibition, usual class: inhibitors; actives 2.3% (n = 330,000); AID 504467, 2011; further: potency means the concentration at half of the fitted maximal effect; nearly all actives have a fitted effect of over 55% in size
#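 Luminescence from the luciferase reporter, measured 30 min after ONE-Glo reagent at room temperature, was the read-out. Beforehand, 2,000 cells per well were exposed for 16 hr at 37 °C to 5-fluorouridine together with compound or vehicle.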
# HT1080 IDH1KD tx – qHTS for induction of synthetic lethality in tumor cells producing 2HG: qHTS for the HT-1080-IDH1KD cell line. Potency, µM (doses to about 46.1 µM), without a hit: at the highest dose activity, negative = toxicity, actives largely listed as cytotoxic. actives 2% (n = 360,000). HT-1080 IDH1 knockdown viability, ATP luminescence, 48 h;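 further: potency means the concentration at half of the fitted maximal effect; 0% = DMSO wells and -100% = cell-free medium wells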
#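 IDH1KD HT-1080 cells, 750/well, RPMI + 5% FBS; compound pinned after 2 h settling; 48 h, 37 °C; CellTiter-Glo luminescence; % activity normalised to DMSO and no-cell wells; curves fitted, classed by r2 and efficacy.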
# HT1080NT lethal – qHTS for induction of synthetic lethality in tumor cells producing 2HG: qHTS for the HT-1080-NT fibrosarcoma cell line. HT-1080-NT fibrosarcoma viability, CellTiter-Glo ATP luminescence, 48 h. Potency, µM (series often up to 46.1 µM), without a hit: top-dose activity, negative = less viability, most hits filed as cytotoxic. actives 1.6% (n = 360,000). AID 686970, 2013;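 further: NT is the 2HG producing partner of a matched IDH1 knockdown line; potency means the concentration at half of the fitted maximal effect; 0% = DMSO-treated cells and -100% = media-only wells without cells; nearly all actives have a fitted effect of over 55% in size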
#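 Compounds were tested in concentration-response format on HT-1080-NT cells for 48 hours at 37 degrees C. Cell viability came from CellTiter-Glo luminescence; curves were classified by r2, response magnitude and activity.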
# * hit, by the source's call; ? = inconclusive; nt = no result given; [ ] = remark or other dose. Sampled rows, rich in hits. Any-hit rate of the full collection: about 19%. Unless noted, the call rests on the fitted dose curve; in most records, active means well fitted curve in the direction sought with a large enough effect; inconclusive means small, poorly fitted or top-dose-only effect, or another doubt; inactive means no such curve, though single readings can be large; an effect the other way counts as inactive or inconclusive. Unless noted, on the % scale 0 is the no-effect control and ±100 the full control effect.
SMILES,IL-1B inflam inh,DT40 TDP1 CPT,DT40 TDP1 no CPT,ELG1 DNA repair,HT1080 IDH1KD tx,HT1080NT lethal
Nc1nnc(/C=C/c2ccccc2Cl)s1,-21,-15%,-29%,?,-24%,-18%
Cc1nc2c(-c3ccc(F)cc3)c(C)nn2c(C)c1CCC(=O)Nc1ccccc1,-12,?,?,-11%,0%,-16%
CCOC(=O)c1c(S(=O)(=O)N2CCCC(C(=O)NCc3ccc(Cl)cc3)C2)c(C)n(C)c1C (stereo not given),nt,13µM*,?,nt,nt,nt
COc1ccc(NC(C)=[N+](C)CCNS(=O)(=O)c2ccc(Cl)cc2)cc1,?,?,-20%,-14%,?,?
COc1ccc(CCCc2nnc(SCC(=O)Nc3cccc(C)c3)o2)cc1C,nt,-25%,?,nt,nt,nt
CC(=O)Nc1ccc(NC(=O)CSc2ncc(C(=O)Nc3ccccc3)c(=O)n2C)cc1,1,21µM*,21µM*,?,15µM*,?
CN1CCCC(C)(C(=O)Nc2ccc3scnc3c2)C1 (stereo not given),47,1%,1%,nt,7%,?
CCc1ccccc1NC(=O)CSc1ncccc1C(=O)O,nt,-14%,-10%,nt,nt,nt
COCC(C)N1CCC(n2nccc2NC(=O)c2ccccc2Cl)CC1 (stereo not given),6,-1%,0%,nt,-2%,-7%
Clc1ccc(-c2cnc3n2CCC3)cc1,-14,-23%,-28%,?,?,35µM*
Cc1ccc(C)c(N2CCN(c3nnnn3-c3ccccc3)CC2)c1,29,?,?,?,?,?
CN(C)/C=C/C1=CC(=O)CC(C)(C)C1,?,-2%,-24%,-3%,21µM*,-29%
COc1ccc(CCNC(=O)CSc2cn(CCNC(=O)c3cccc(C(F)(F)F)c3)c3ccccc23)cc1OC,nt,21µM*,15µM*,nt,nt,nt
Cc1ccc2nc(Nc3nc(CSc4nc5ccccc5s4)cc(=O)[nH]3)nc(C)c2c1,1,12µM*,15µM*,?,7%,13%
C[C@H]1CN(CCc2ccccc2)C(=O)[C@@H]1CC(=O)Nc1ccccc1,-20,-25%,?,nt,1%,5%
O=C(Nc1ccc2c(c1)OCO2)Nc1ccc2c(c1)OCO2,-29,-11%,7%,?,-20%,-11%
COc1ccc(NC(=O)c2cc3nc(-c4ccc(C)c(C)c4)cc(C(F)(F)F)n3n2)cc1,nt,-21%,?,nt,nt,nt
CCOc1ccc(NC(=O)Nc2ccc3nccnc3c2)cc1,-13,?,15µM*,?,-9%,-6%
COC(=O)C[C@@H]1CC[C@H](NC(=O)CC2CC2)[C@@H](CO)O1,25,-2%,0%,nt,12%,16%
O=c1oc2ccccc2cc1-c1cn2cc(Cc3ccc(Br)cc3)sc2n1,nt,1.3µM*,0.58µM*,nt,nt,nt
O=C(Nc1cc2c3c(c1)CC(=O)N3CCC2)c1ccccc1Br,1,7%,-3%,?,2%,-1%
CCOC(=O)N1CCC(Nc2c(-c3ccccc3)c(=O)c2=O)CC1,6,?,23µM*,-15%,13%,0%
CCCCc1c(C)nc2c(-c3ccc(Cl)cc3)c(C)[nH]n2c1=O,nt,4.6µM*,1.6µM*,nt,nt,nt
COc1ccc(CCNC(=O)CSc2nnc(-c3ccco3)c(-c3ccco3)n2)cc1OC,nt,nt,nt,-14%,nt,nt
O=[N+]([O-])c1cccc(-c2c[n+]3c(n2-c2ccccc2)SCC3)c1,31,20%,-6%,?,11%,7%
SMILES,IL-1B inflam inh,DT40 TDP1 CPT,DT40 TDP1 no CPT,ELG1 DNA repair,HT1080 IDH1KD tx,HT1080NT lethal
CN(C#N)c1nc(Cl)nc(Nc2cccc(Cl)c2)n1,-91*,?,?,-1%,-5%,-2%
COc1ccc(-c2nc3cc(NC(=O)c4cc5ccccc5o4)ccc3o2)cc1,nt,?,16µM*,nt,nt,nt
CCCS(=O)(=O)c1c(S(=O)(=O)CCC)c2ccc(C(N)=O)cn2c1C(=O)c1ccc(OC)cc1,23,12%,-25%,27%,-20%,-3%
COc1ccc(NC(=O)c2nn(C)c3c2CS(=O)(=O)c2ccccc2-3)cc1Cl,nt,?,-29%,nt,nt,nt
O=C(c1cccc(-c2cncc3nccn23)c1)N1CCOCC1,15,-45%,-3%,nt,10%,13%
CCN(C(=O)CSc1nc(-c2ccc(C(C)C)cc2)no1)c1cccc(C)c1,nt,15µM*,?,nt,nt,nt
CCCCC(=O)N(C)c1c(CC)nc2c(OCc3ccc(C#N)cc3)cccn12,-4,?,?,nt,2%,0%
CCOc1cc(/C=C/c2ccc3cccc([N+](=O)[O-])c3n2)ccc1O,-30,?,18µM*,-23%,-25%,-25%
Cc1ccc(OC(C)C(=O)N2CC(=O)Nc3ccccc32)cc1 (stereo not given),5,-17%,-13%,18µM*,3%,2%
O=C(CSc1nnc(-c2ccc(Br)cc2)o1)N1CCN(C(=O)c2ccco2)CC1,13,?,18µM*,23µM*,3%,3%
Cc1cccc(N2C(=O)CCSC23C(=O)N(Cc2ccc(F)cc2)c2ccccc23)c1 (stereo not given),nt,9.2µM*,6.5µM*,nt,nt,nt
COc1ccc(C(=O)NC(c2ccc(OC)c(OC)c2)c2cc(Cl)c3cccnc3c2O)cc1 (stereo not given),nt,5µM*,5.6µM*,nt,nt,nt
CCC(C(=O)O)N1C(=O)/C(=C/C(C)=C/c2ccccc2)SC1=S (stereo not given),-6,5%,-2%,-9%,-13%,-7%
Cc1cccc(CSc2nc3c(sc4ccccc43)c(=O)n2CCC(=O)NC(C)C)c1,nt,4.6µM*,12µM*,nt,nt,nt
Cc1ccc2nc(C(C)(C)C)c(Cc3ccccc3C(F)(F)F)n2c1,-9,16µM*,15µM*,nt,?,?

# Bioassay records deposited in PubChem BioAssay by National Center for Advancing Translational Sciences (NCATS).
